# HP1b chromo inh = HP1-beta chromodomain-methylated histone interaction inhibition; AlphaScreen HP1-beta / biotin-H3K9me3 peptide binding; Potency, µM (top dose mostly 114 µM), inactives show at the top dose activity change, negative = inhibition, usual class: inhibitors; 0.56% of 390,000 active; further: nearly all actives have a fitted effect of over 70% in size
# Target sequence (P83916 whole entry, looked up): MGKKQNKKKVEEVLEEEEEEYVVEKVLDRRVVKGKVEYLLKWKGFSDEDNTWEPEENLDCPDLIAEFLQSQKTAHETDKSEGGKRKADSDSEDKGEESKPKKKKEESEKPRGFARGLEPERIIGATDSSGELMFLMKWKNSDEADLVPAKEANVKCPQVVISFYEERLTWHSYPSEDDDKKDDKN
#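 HP1-beta protein (50 nM final) preincubated 30 min at room temperature with biotinylated H3(1-18)K9me3 peptide (50 nM) in PBS pH 7.4, 0.01% Tween-20, then compound added for 30 min. AlphaScreen streptavidin donor/nickel chelate acceptor beads (10 ug/mL final), 30 min dark, luminescence read.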
# L3MBTL1 block = blocks human L3MBTL1. 0.66% of 230,000 active. Q9Y468. AID 485360. Potency, µM (doses to about 57.1 µM), inactives show at the top dose activity, negative = inhibition, actives largely listed as inhibitors. AlphaScreen L3MBTL1–H3K9me1 peptide binding; further: on the % scale 0 is the no-effect control and ±100 the full control effect; nearly all actives have a fitted effect of over 60% in size
#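 Read-out is AlphaScreen signal from streptavidin donor and nickel chelate acceptor beads (10 ug/mL final each) bridging L3MBTL1 (50 nM) and biotinylated K9-monomethylated H3(1-15) peptide (75 nM), after 30 min compound exposure at room temperature.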
# JMJD2A Tudor = inhibitors of human JMJD2A Tudor domain. O75164. AlphaScreen JMJD2A-Tudor / H3K4me3 peptide binding. Potency, µM (doses to about 114 µM), for inactives: at the highest dose activity change, negative = inhibition, usual class: inhibitors. 4.4% of 390,000 active. AID 504339; further: on the % scale 0 is the no-effect control and ±100 the full control effect; nearly all actives have a fitted effect of over 50% in size
# BAZ2B inh = blocks human BAZ2B | AlphaScreen BAZ2B-H3K14Ac peptide displacement | Potency, µM (top dose mostly 114 µM), without a hit: at the highest dose activity change, negative = inhibition, actives largely listed as inhibitors | 4.4% of 360,000 active | AID 504333; further: on the % scale 0 is the no-effect control and ±100 the full control effect; nearly all actives have a fitted effect of over 60% in size
#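 BAZ2B 50 nM plus b-H3(5-23)K14Ac 50 nM, PBS pH 7.4/0.01% Tween-20, 30 min RT; compound added (max 110 uM), 30 min RT; streptavidin donor/Ni-chelate acceptor beads 10 ug/mL final, 20 min dark; AlphaScreen read.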
# Sfp PPTase inh = inhibitors of Bacillus subtilis Sfp phosphopantetheinyl transferase. Q9F4F7. Biochemical Sfp PPTase activity, qHTS. Potency, µM, inactives show largest response in the series, negative = inhibition, actives largely listed as inhibitors. 3.5% of 310,000 active. AID 1490;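 further: the enzyme is Sfp with the accession as filed and its product quenches rhodamine fluorescence; 0% = enzyme reaction without inhibitor and -100% = no enzyme wells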
#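 Step 1, compound plus 15 nM Sfp-PPTase, 15 min, room temperature. Step 2, add rhodamine-CoA (5 uM) and BHQ-2-YbbR (12.5 uM). Step 3, read 525/598 nm fluorescence at 0 and 30 min.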
# G9a inh = blocks human histone lysine methyltransferase G9a; AID 504332; G9a H3K9 monomethylation, AlphaScreen, 2 h; Q96KQ7; Potency, µM (top dose mostly 102 µM), inactives show top-dose activity, negative = inhibition, actives largely listed as inhibitors; 8.8% of 350,000 active; further: on the % scale 0 is the no-effect control and ±100 the full control effect; nearly all actives have a fitted effect of over 75% in size
# Target sequence (Q96KQ7 913-1193 limits assumed): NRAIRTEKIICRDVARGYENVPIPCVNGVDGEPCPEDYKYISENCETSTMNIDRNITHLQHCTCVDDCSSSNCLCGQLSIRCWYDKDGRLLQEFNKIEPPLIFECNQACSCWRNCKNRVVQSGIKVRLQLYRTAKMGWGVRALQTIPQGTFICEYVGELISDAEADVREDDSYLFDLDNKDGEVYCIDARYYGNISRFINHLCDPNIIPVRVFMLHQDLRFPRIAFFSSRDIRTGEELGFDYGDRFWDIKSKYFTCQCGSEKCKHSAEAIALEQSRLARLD
#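 Chemiluminescent proximity detection of H3K9 monomethylation, read after 10 min bead incubation in the dark. Reaction: 20 nM G9a, 500 nM biotin-H3K9 peptide, 20 uM SAM cofactor, 2 h, room temperature, following 15 min enzyme-compound preincubation.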
# Numbers without * were called inactive; u = inconclusive; x = no result shown; [ ] = another dose, or the depositor's remark. An excerpt weighted towards active compounds, which were near 12% of everything screened. The call rests on the fitted dose curve; in most records, active means well fitted curve in the direction sought with a large enough effect; inconclusive means small, poorly fitted or top-dose-only effect, or another doubt; inactive means no such curve, though single readings can be large; an effect the other way counts as inactive or inconclusive. Potency means the concentration at half of the fitted maximal effect.
SMILES,HP1b chromo inh,L3MBTL1 block,JMJD2A Tudor,BAZ2B inh,Sfp PPTase inh,G9a inh
COc1ccc(-n2sc3c(c2=S)-c2cc(OC)ccc2NC3(C)C)cc1,10µM*,32µM*,3.2µM*,11µM*,u,10µM*
COc1cc(/C=N/Nc2ccc(Cl)c(C(=O)O)c2)ccc1OC(=O)c1cccs1,-7%,-6%,u,u,-7%,25µM*
COc1cccc(/C=C/C2=CC3(C)CC2(C)C(c2cccc(OC)c2)CC3=O)c1 (stereo not given),x,x,x,x,-1%,x
CC(=O)C1=C(O)C(=O)N(CC#N)C1c1cccs1 (stereo not given),14%,5%,79µM*,-11%,-19%,-5%[59 µM]
C=CCN1C=C/C(=C\C=C(C#N)C#N)c2ccccc21,u,u,22µM*,3.2µM*,0%,u
Cc1ccc(C(=O)NCCNC(=O)COc2ccccc2Cl)cn1,4%,x,-9%,1%,14%,20%
COc1ccc(C(=O)NC(=S)SCC(=O)O)cc1,18%,9%,-6%,-7%,50µM*,x
CCC(=O)Nc1sc(C(=O)OC)c(C)c1C(=O)OC,-15%,7%,-17%,19%,-30%,28µM*
C/C(=N\Nc1nc2ccccc2[nH]1)c1ccc(N2CCOCC2)cc1,u,-19%,35µM*,20µM*,-23%,50µM*
CC(=O)c1c(C)nc(-c2ccc3c(c2)OCO3)n1O,34%,-9%,-22%,-32%,-22%,56µM*
COc1ccc(-c2ccc3ncnc(NCc4cccs4)c3c2)cc1,x,x,-21%,x,x,x
O=C(NCC(c1ccco1)N1CCN(c2ccc(F)cc2)CC1)c1cccs1 (stereo not given),20%,-10%,-18%,u,x,u
COc1ccc(-n2cnnc2SCC(=O)Nc2ccc(C(N)=O)cc2)cc1,35%,x,11%,0%,11%,-11%
CCC(C)C(=O)Nc1nc(-c2ccc3c(c2)NC(=O)CO3)cs1 (stereo not given),u,-13%,-23%[57.1 µM],-9%,5%,u
CC1=C(C(=O)Nc2ccc(C)cc2C)C(c2ccc(Cl)cc2)n2nc(C(=O)OC(C)C)nc2N1 (stereo not given),10%,2%,-7%,-14%,-2%,45µM*
COc1cccc(OC)c1C(=O)OCc1c(-c2ccccc2)ncc2ccccc12,24%,-8%,-30%,x,x,x
COc1ccc(C2/C(=C(/O)c3ccc(C)cc3)C(=O)C(=O)N2C)cc1 (stereo not given),9%,-3%,-8%,11%,11%,u
O=C(CSc1nccc(=O)[nH]1)Nc1ccc2ccccc2c1,33%,-2%,-20%,x,x,x
Cc1[nH]c2ccccc2c1Cc1nnc(SCc2ccccc2)o1,-3%,x,u,u,-5%,71µM*
COc1ccc(CN2C(=O)c3ccccc3NC2c2ccc(OC)c(COc3ccc(NC(C)=O)cc3)c2)cc1 (stereo not given),x,x,-24%,x,x,x
COc1ccc(Cl)cc1S(=O)(=O)N(C)CC(=O)N1CCCC1,20%,4%,-7%,2%,14%,10%
CN1/C(=C/C(=O)C2CC2)C(C)(C)c2ccccc21,40%,16%,-24%,-1%,11%,1%
CCCOC(=O)c1ccc(NC(=O)C2C3C=CC(O3)C2C(=O)O)cc1 (stereo not given),52%,3%,-18%,-28%,79µM*,14µM*
O=c1cc(O)c2c(=O)n(-c3ccccc3)c3c(c2o1)CCCCCC3,5%,-1%,u,50µM*,5%,10%[59 µM]
COc1ccc(C[C@H]2CN3C(=NC[C@H]3Cc3ccccc3)N2CCNC(=O)c2ccc(C)c(Br)c2)cc1,-1%,x,u,-28%,50µM*,-12%[59 µM]
SMILES,HP1b chromo inh,L3MBTL1 block,JMJD2A Tudor,BAZ2B inh,Sfp PPTase inh,G9a inh
COc1ccc(-n2c(=O)c3c4c(sc3n(Cc3ccccc3C)c2=O)CCCC4)c(OC)c1,-9%,x,-29%,-28%,x,u
O=C(CCc1ccccc1)c1ccc2c(c1)OCCCO2,191%,x,151%,139%,-10%,208%
CCCOc1ccc(C(C(=O)OCCN(CC)CC)c2ccccc2)cc1 (stereo not given),-34%,x,-21%[11.4 µM],50µM*,-9%,8.9µM*
O=C(CSc1nnc(-c2ccccc2Br)o1)Nc1nncs1,18%,9%,-13%,19%,-1%,x
Cc1csc(=O)n1CC(=O)OCC(=O)NCc1ccc(F)cc1,16%,5%,-17%,6%,x,-5%[0.501 µM]
CCc1ccc(N=C2NC(=O)CS2)cc1,21%,6%[2.29 µM],-1%,-5%,15%,15%[0.501 µM]
CCN1CCN(C(=S)Nc2ccc3nc(N4CCN(C)CC4)cc(C)c3c2)CC1,9%,-3%,-20%,-9%,-3%,u
O=C(CSc1nc2c([nH]c3ccccc32)c(=O)n1-c1ccccc1)NCc1ccc(F)cc1,7%[57 µM],x,-12%,3%,x,7%[59 µM]
C=CCn1c(-c2sc3nc(C)cc(C)c3c2N)n[nH]c1=S,52%,-7%,40µM*,-17%,8%,7.9µM*
CN(C(=O)CSc1nc2cc(C(=O)O)ccc2c(=O)n1Cc1ccccc1)C1CCS(=O)(=O)C1 (stereo not given),19%,5%,-16%,-5%,9%,50µM*
Cn1cc(Cl)c(/C=C(\C#N)S(=O)(=O)c2ccccc2)n1,28%,3%,-10%,-1%,0%,x
Cn1c(CCNC(=O)c2ccco2)nc2cc(NC(=O)c3ccco3)ccc21,43%,-2%,3%,-7%,-10%,14µM*
COC(=O)C1=C(C)NC(=O)/C1=C\c1cc(C)n(-c2cc(C)cc(C)c2)c1C,-60%,x,56µM*,45µM*,-12%,-15%[12.7 µM]
Cc1ccc2cc(CN(Cc3ccco3)C(=S)NCC3CCCO3)c(=O)[nH]c2c1 (stereo not given),8%,-16%,-29%,-31%,8%,-46%
CCc1ccc2[nH]c(C(=O)Nc3ccc(F)cc3Br)cc2c1,9%,x,-27%,-18%,56µM*,45µM*
Fc1ccc(CNc2ncnc3c2c(-c2ccccc2)cn3-c2ccccc2)cc1,75%,x,-23%,26%,x,-8%[59 µM]
Cc1csc(SC(C)C(=O)NCC2CCCO2)n1 (stereo not given),33%,-4%,-3%,-3%,x,40µM*
CN(C(=O)c1cccnc1)c1nnc(-c2ccccn2)s1,19%,x,-14%,56µM*,-5%,u

# Screens deposited in PubChem by National Center for Advancing Translational Sciences (NCATS).
